According to PubChem BioAssay (EPA / NIEHS):
Results filed as inconclusive are left out. Activity calls are given as the source filed them. The calls were made as follows, unless noted: active = hit-call score of the fitted dose curve at least 0.9, where 1 is the maximum; inactive = score below 0.9.

Tests used:
[1] = biological target: Nucleoli Translocation, AR (gene 367) (UniProt P10275); experiment: UPITT_HCI_U2OS_AR_TIF2_Nucleoli_Agonist: University of Pittsburgh U2OS Androgen Receptor-Transcriptional Intermediary Factor 2 (AR-TIF2) Agonism High Content Imaging Assay for Nucleoli Translocation (AID 2283998; active = hit-call score of the fitted dose curve at least 0.9, where 1 is the maximum)
Sequence of Nucleoli Translocation, AR (gene 367) (P10275 whole entry, looked up): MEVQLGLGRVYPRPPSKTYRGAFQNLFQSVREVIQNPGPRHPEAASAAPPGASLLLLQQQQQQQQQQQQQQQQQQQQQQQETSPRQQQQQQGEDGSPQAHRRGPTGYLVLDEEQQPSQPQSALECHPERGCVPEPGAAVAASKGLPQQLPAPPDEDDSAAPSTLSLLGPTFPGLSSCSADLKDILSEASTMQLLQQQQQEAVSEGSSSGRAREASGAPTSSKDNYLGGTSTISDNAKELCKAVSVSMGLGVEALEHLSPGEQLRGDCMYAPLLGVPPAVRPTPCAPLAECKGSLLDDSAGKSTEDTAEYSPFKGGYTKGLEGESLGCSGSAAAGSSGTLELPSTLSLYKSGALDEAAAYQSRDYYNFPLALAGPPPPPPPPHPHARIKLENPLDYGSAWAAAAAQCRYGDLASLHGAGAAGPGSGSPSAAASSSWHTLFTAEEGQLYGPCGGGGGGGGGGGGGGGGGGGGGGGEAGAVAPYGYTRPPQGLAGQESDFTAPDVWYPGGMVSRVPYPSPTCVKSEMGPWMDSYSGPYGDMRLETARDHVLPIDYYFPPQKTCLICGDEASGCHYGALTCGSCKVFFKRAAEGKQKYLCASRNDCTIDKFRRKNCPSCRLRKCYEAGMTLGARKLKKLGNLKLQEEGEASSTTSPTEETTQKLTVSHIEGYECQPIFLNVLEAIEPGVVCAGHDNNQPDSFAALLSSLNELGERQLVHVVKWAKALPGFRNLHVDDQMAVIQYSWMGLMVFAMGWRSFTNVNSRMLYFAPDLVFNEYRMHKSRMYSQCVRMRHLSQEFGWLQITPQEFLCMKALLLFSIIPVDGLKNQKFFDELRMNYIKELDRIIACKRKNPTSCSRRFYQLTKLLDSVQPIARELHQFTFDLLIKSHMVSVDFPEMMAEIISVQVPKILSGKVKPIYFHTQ
In short: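 Readout is red (AR-RFP) fluorescence localized to nucleoli, measured by high-content imaging and analysed for increase relative to DMSO. Compound series spanned 0.195 to 50 uM final in 0.5% DMSO.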

[2] = CCTE_Harrill_HTTr_Viability_MCF7: CCTE's 6-hour Cell Viability Assessment for the High-Throughput Transcriptomics (HTTr) Platform, in MCF-7 cells cultured in DMEM + 10% fetal bovine serum, Harrill Lab (AID 2284010)
In short: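 Cells were dosed with chemicals in an eight-point dilution series, imaged 6 hours later for propidium iodide uptake, and the endpoint was analyzed by bidirectional fitting against DMSO as negative control.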

[3] = CCTE_Harrill_HTTr_Apoptosis_MCF7: CCTE's 6-hour Apoptosis Assessment for the High-Throughput Transcriptomics (HTTr) Platform, in MCF-7 cells cultured in DMEM + 10% fetal bovine serum, Harrill Lab (AID 2284011)
In short: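 MCF-7 (DMEM + 10% FBS), 384-well; 8-pt dilution series, 6 h chemical exposure; caspase-3/7 activation via CellEvent Caspase 3/7 Green, HCI; bidirectional fit vs DMSO.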

[4] = biological target: Ratio of Nucleoli Translocation and Cytoplasm, AR (gene 367) (UniProt P10275); experiment: UPITT_HCI_U2OS_AR_TIF2_Nucleoli_Cytoplasm_Ratio_Antagonist: University of Pittsburgh U2OS Androgen Receptor-Transcriptional Intermediary Factor 2 (AR-TIF2) Antagonism High Content Imaging Assay for Ratio of Nucleoli Translocation and Cytoplasm (AID 2283999; active = hit-call score of the fitted dose curve at least 0.9, where 1 is the maximum;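 also: antagonists lower the DHT-driven ratio of nucleolar to cytoplasmic red signal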)
Sequence of Ratio of Nucleoli Translocation and Cytoplasm, AR (gene 367) (P10275 whole entry, looked up, the tested form may be a part): as the sequence (P10275 whole entry, looked up) above
In short: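 Human osteosarcoma U2OS line, AR fused to RFP, coactivator TIF2 fused to GFP. Cpds 20 uM final, 0.2% DMSO (screen); 0.195–50 uM final, 0.5% DMSO (CRC). Endpoint: nucleoli/cytoplasm red signal ratio, DHT as baseline, loss-of-signal antagonist mode.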

[5] = CCTE_Shafer_MEA_acute_spike_number: CCTE's Neural Acute Assay for Total Number of Spikes, Shafer Lab (AID 2284008);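 as to AC50: curve fitted for decrease in spike count so AC50 reflects inhibitors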
In short: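 Read-out is the total spike count over 40 min, expressed as percent change from each well's own pre-treatment baseline and fitted in the loss direction against DMSO. Rat cortical neurons were exposed at 0.03-40 uM on DIV 13 or 15.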

[6] = CCTE_Shafer_MEA_acute_firing_rate_mean: CCTE's Neural Acute Assay for Mean Firing Rate, Shafer Lab (AID 2284009);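 also: analyzed for loss of signal so actives lower firing rate relative to DMSO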
In short: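 Read-out: well-mean spike rate (spikes/recording length/electrodes), % change from 40 min pre-dose baseline to 40 min with compound. Rat cortical cultures, DIV 13 or 15, 37 C; 0.03-40 uM; DMSO as negative control.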

[7] = CCTE_Simmons_MITO_basal_resp_rate: CCTE's HepG2 Seahorse XF Respirometric Screening Assay at Basal Respiratory State, Simmons Lab (AID 2284001); conditions: actives raise or lower the signal
In short: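 HepG2 cells were given test chemicals at 7 concentrations, 125 nM to 100 uM final, and oxygen consumption rate was read every 6 min (3 min mix, 3 min measure) over 72 min. Basal-phase OCR was fitted bidirectionally against DMSO.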

[8] = CCTE_Simmons_MITO_max_resp_rate: CCTE's HepG2 Seahorse XF Respirometric Screening Assay at Maximal Respiratory State [uncoupled], Simmons Lab (AID 2284002); conditions: actives raise or lower the signal
In short: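 Read-out is oxygen consumption rate at maximal respiration, taken after FCCP uncoupling of compound-treated HepG2 cells. Seven final concentrations from 125 nM to 100 uM were tested, each in three biological replicates.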

[9] = CCTE_Simmons_MITO_inhib_resp_rate: CCTE's HepG2 Seahorse XF Respirometric Screening Assay at Inhibited Respiratory State [full ETC block], Simmons Lab (AID 2284006); conditions: actives raise or lower the signal
In short: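 Compound injected onto HepG2 cells (125 nM–100 uM final, 7 points); FCCP then rotenone/antimycin A added. Oxygen consumption read every 6 min (3 min mix, 3 min measure) for 72 min. Inhibited-state OCR fitted against DMSO.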

[10] = CCTE_Simmons_MITO_viability: CellTiter-Glo Viability Assessment for CCTE's HepG2 Seahorse XF Respirometric Screening Assay [post-hoc], Simmons Lab (AID 2284007; active = hit-call score of the fitted dose curve at least 0.9, where 1 is the maximum;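 as to AC50: cells exposed to chemical for 90 min before the ATP read; actives lower ATP signal relative to DMSO baseline meaning reduced viability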)
In short: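 After the Seahorse oxygen-consumption sequence (basal, FCCP, rotenone/antimycin A; 72 min total), HepG2 viability was scored as ATP content by bioluminescence. Chemicals ran at seven concentrations up to 100 uM final for 90 min.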

Measured: AC50

CCOC(=O)COc1cc(-n2ncc(C(F)(F)F)c(C)c2=O)c(F)cc1Cl
inactive: [1] | [2] | [3]

CCSC(=O)N(CC(C)C)CC(C)C
inactive: [1] | [4] | [2] | [3]

CSC(=O)c1cccc2nnsc12
inactive: [1] | [4] | [5] | [6] | [2] | [3]

O=C(c1ccc(O)cc1O)c1ccc(O)cc1O
active: [4] 2.35 µM | [7] 34.6 µM
inactive: all other assays above

CC(C)CCCCCCc1ccc(O)cc1
inactive: [9] | [10] | [2] | [3]
active: [7] 50 µM | [8] 43.8 µM | [5] 6.02 µM | [6] 6.03 µM

CCOC(=O)NCCOc1ccc(Oc2ccccc2)cc1
inactive: [9] | [10] | [2] | [3]
active: [7] 21.5 µM | [8] 19.8 µM

N#CSCSc1nc2ccccc2s1
active: [1] 13 µM | [4] 32.4 µM | [7] 15.1 µM | [8] 22.7 µM
inactive: all other assays above

CCCCOC(=O)[C@@H](C)Oc1ccc(Oc2ccc(C(F)(F)F)cn2)cc1
inactive: [7] | [8] | [9] | [10] | [2] | [3]

O=C(c1ccccc1)C1CCCCC1
inactive: [1] | [4] | [5] | [6]

O=C(O)C1(C(=O)Nc2ccc(Cl)cc2Cl)CC1
inactive: [1] | [7] | [9] | [2] | [3]
active: [8] 37.8 µM | [10] 29.3 µM
